HEK cytotox – Cytotoxic Profiling in HEK 293 Cell Line of Diverse Libraries Using Quantitative High-Throughput Screening; HEK 293 viability, ATP luminescence (CellTiter-Glo), 48-72 h; Potency, µM (series often up to 115 µM), usual class: inhibitors; hit rate 6.6% among 94,000; AID 1345083, 2018; further: nearly all actives have a fitted effect of over 60% in size
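250 HEK 293 cells/well; compound by pintool; incubated 48 or 72 hr at 37 degree Celsius; CellTiter-Glo added, 10 min RT, luminescence imaged.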
hNpr1 antagonist – Natriuretic polypeptide receptor (hNpr1) antagonism - Primary qHTS; HEK293 hNpr1 GloSensor cGMP, ANP-stimulated luminescence; Potency, µM (highest dose often 46.3 µM), most hits filed as inhibitors; hit rate 1.6% among 76,000; calls by dose curve; further: nearly all actives have a fitted effect of over 60% in size
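Compound pre-incubated 30 min at room temperature on GloSensor-loaded HEK293 cells stably carrying hNpr1 and the pGS-40F cGMP biosensor. Stimulation uses hNppA at 0.1 nM final; luminescence is taken at baseline and 20 min post-agonist.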
Luciferase inh – Firefly luciferase inhibition profiling of diverse chemical library using quantitative high-throughput screening | Potency, µM (titrated, usually from 115 µM), hits mostly inhibitors | hit rate 2.5% among 76,000 | purified P. pyralis luciferase, luminescence, biochemical | Luciferin 4-monooxygenase (Photinus pyralis), P08659; further: nearly all actives have a fitted effect of over 65% in size
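Purified 10nM P. pyralis luciferase with 10uM D-luciferin and 10uM ATP in 50mM Tris acetate pH 7.5, 10mM Mg acetate, 0.01% Tween-20, 0.05% BSA. qHTS titration; luminescence read by CCD imager.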
GPT2 inh – Primary qHTS assay for inhibitors of Glutamate pyruvate transaminase 2 (GPT2). Alanine aminotransferase 2 (Homo sapiens), Q8TD30. Recombinant GPT2, coupled pyruvate oxidase/HRP Amplex Red fluorescence. Potency, µM (series often up to 57.7 µM), hits mostly inhibitors. hit rate 0.25% among 100,000; further: nearly all actives have a fitted effect of over 60% in size
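Inhibition is scored from Amplex Red fluorescence generated when pyruvate oxidase and HRP act on pyruvate released by GPT2. Reactions contain 10ng/uL enzyme, 250uM a-KG and 2mM L-alanine and run 30 min at room temperature.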
3T3 cytotox – Cytotoxic Profiling in NIH 3T3 Cell Line of Diverse Libraries Using Quantitative High-Throughput Screening. Potency, µM (doses to about 96.7 µM), hits mostly inhibitors. AID 1345082, 2018. NIH 3T3 viability, CellTiter-Glo ATP luminescence, 48-72 h. hit rate 4.3% among 94,000; further: nearly all actives have a fitted effect of over 55% in size
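Cytotoxicity was measured by CellTiter-Glo ATP luminescence after 48 or 72 h compound exposure at 37 °C. Mouse NIH 3T3 fibroblasts were seeded at 400 cells/well and dosed by 23 nL pin transfer.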
Npr1 antag conf – Natriuretic polypeptide receptor (hNpr1) antagonism - Confirmation; shares compounds with hNpr1 antagonist; HEK293 hNpr1 cGMP GloSensor luminescence, ANP-stimulated; Potency, µM (highest dose often 57.6 µM), most hits filed as inhibitors; hit rate 76% among 1,400; AID 1347044, 2019; calls by dose curve; further: nearly all actives have a fitted effect of over 70% in size
NPR2 antag – Natriuretic polypeptide receptor (hNpr2) antagonism - Subtype selectivity assay | HEK293 hNpr2 GloSensor cGMP luminescence, CNP-stimulated | hit rate 67% among 1,400 | shares compounds with hNpr1 antagonist | Potency, µM (top dose mostly 57.6 µM), actives largely listed as inhibitors; calls by dose curve; further: nearly all actives have a fitted effect of over 70% in size
Target sequence (P20594 whole entry, looked up): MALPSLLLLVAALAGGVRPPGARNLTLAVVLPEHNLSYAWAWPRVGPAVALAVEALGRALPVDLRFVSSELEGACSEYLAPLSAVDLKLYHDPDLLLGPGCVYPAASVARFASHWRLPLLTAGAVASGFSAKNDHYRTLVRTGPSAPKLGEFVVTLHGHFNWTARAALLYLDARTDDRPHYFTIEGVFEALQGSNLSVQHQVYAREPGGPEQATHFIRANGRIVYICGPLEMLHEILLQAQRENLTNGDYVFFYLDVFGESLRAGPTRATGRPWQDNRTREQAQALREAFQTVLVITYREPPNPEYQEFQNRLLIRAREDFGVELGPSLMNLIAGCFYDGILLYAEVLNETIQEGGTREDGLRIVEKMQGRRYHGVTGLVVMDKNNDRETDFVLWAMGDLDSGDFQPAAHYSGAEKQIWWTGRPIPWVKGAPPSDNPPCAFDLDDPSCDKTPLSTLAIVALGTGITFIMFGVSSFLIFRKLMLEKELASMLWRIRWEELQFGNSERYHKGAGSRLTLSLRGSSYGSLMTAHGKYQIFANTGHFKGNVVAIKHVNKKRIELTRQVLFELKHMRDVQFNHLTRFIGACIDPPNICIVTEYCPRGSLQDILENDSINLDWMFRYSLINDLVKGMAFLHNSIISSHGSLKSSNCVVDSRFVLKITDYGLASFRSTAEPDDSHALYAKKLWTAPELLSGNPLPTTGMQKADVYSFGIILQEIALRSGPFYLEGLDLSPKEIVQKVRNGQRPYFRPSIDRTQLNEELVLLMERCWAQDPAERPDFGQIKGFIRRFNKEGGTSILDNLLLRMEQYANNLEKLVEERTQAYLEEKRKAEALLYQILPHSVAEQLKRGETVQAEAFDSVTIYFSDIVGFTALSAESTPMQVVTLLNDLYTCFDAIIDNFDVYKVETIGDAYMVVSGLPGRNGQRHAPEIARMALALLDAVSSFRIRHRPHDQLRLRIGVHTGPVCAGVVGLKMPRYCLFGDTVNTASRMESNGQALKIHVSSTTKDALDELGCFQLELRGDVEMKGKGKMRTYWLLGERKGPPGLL
FLuc counter – Natriuretic polypeptide receptor (hNpr1) antagonism - Confirmation firefly luciferase (FLuc) inhibition counterscreen; shares compounds with hNpr1 antagonist; purified FLuc enzyme, luminescence, Km substrate; Potency, µM (highest dose often 57.6 µM), usual class: inhibitors; hit rate 0.7% among 1,400; AID 1347047, 2019
GloSensor ctrl – Natriuretic polypeptide receptor (hNpr1) antagonism - Counterscreen GloSensor control cell line | HEK293 GloSensor cGMP, SNP-stimulated, luminescence | shares compounds with hNpr1 antagonist | Potency, µM (doses to about 57.6 µM), usual class: inhibitors | hit rate 69% among 1,400; calls by dose curve; further: nearly all actives have a fitted effect of over 70% in size
Hits are given with their value; - = inactive; ? = inconclusive; . = not tested or not shown. A selection: hits, their analogues and other compounds. The true share with any hit is near 10%. Unless noted, the call rests on the fitted dose curve; in most records, active means well fitted curve in the direction sought with a large enough effect; inconclusive means small, poorly fitted or top-dose-only effect, or another doubt; inactive means no such curve, though single readings can be large; an effect the other way counts as inactive or inconclusive.

SMILES | HEK cytotox | hNpr1 antagonist | Luciferase inh | GPT2 inh | 3T3 cytotox | Npr1 antag conf | NPR2 antag | FLuc counter | GloSensor ctrl
O=C1COc2ccc(NCc3cccs3)nc2CN1CCOc1ccccc1 | 89µM | 14µM | - | - | ? | 20µM | 22µM | - | 18µM
COCCn1c(C)cc(C(=O)N2CCC3(CC2)CC(CN2CCOCC2)N(C)C3)c1C (centres undefined) | - | . | . | - | - | . | . | . | .
Cc1noc(C)c1Cn1cc2c3c(cccc31)[C@H](CC(C)C)N[C@H](C(=O)NCCN(C)C)C2 | ? | - | - | - | ? | . | . | . | .
COc1ccc(-n2nc(C3CCN(C(=O)c4cccc(Cl)c4)CC3)[nH]c2=O)cc1 | ? | ? | - | - | - | . | . | . | .
CC(=O)N1CCN(C(=O)c2cccs2)[C@H](C(=O)N[C@@H](CC2CCCCC2)C(N)=O)C1 | - | - | - | - | - | . | . | . | .
COc1cc(C)c2c(c1C)C[C@H](C(C)C(=O)NCc1ccco1)CC2 (some centres undefined) | ? | - | - | - | ? | . | . | . | .
CCOCC1(C)COc2ccc(C(=O)N(C)Cc3ccccc3)cc2N1 (centres undefined) | ? | - | - | - | ? | . | . | . | .
Cc1ccc(NC(=O)c2ccc3oc(-c4ccncc4)nc3c2)cc1 | ? | . | . | - | - | . | . | . | .
Cc1ccc2c(n1)N(C)[C@H](CO)CCN(Cc1ccccc1Cl)C2 | ? | - | - | - | ? | . | . | . | .
Cc1csc(NC(=O)c2cnc3c(c2)N(C(=O)Cc2ccc(C(C)C)cc2)CCC3)n1 | 35.5µM | 22.4µM | - | - | ? | 31.4µM | 35.3µM | - | 28µM
CN1CC2(CCCN(CC3CC3)C2)c2cc(C(=O)NCCc3ccccn3)ccc21 (centres undefined) | ? | - | - | - | - | . | . | . | .
COc1cccc(C(=O)N2CCCN(c3cc(-c4ccc(Cl)cc4)[nH]n3)CC2)c1OC | ? | 11µM | - | ? | ? | 19µM | 17µM | - | 15µM
Cc1nn2c(c1-c1ccccc1C(C)C)N(Cc1cccc(C(=O)O)c1)CCC2 | 56.2µM | ? | - | - | 44.7µM | ? | - | - | -
Fc1ccc(-c2nnc3ccc(Nc4ccc(N5CCOCC5)cc4)nn23)nc1 | ? | - | - | ? | ? | . | . | . | .
O=C(c1ccccc1)N1CCc2sc(C(=O)N3CCN(c4ccc(F)cc4)CC3)cc2C1 | ? | 7.08µM | - | - | ? | 9.68µM | 10.9µM | - | 6.85µM
COc1ccc(-c2oc3c(CC=C(C)C)c(O)cc(O)c3c(=O)c2O)cc1 | . | . | . | - | . | . | . | . | .
COc1ccc(CC(=O)NC2CCN(c3cc(-c4ccc(OC)cc4)[nH]n3)CC2)cc1 | ? | - | - | - | ? | ? | ? | - | -
O=C(Nc1ccc(Cl)cc1)c1nc2c(o1)CCN(Cc1ccc(F)cc1F)CC2 | ? | 3.2µM | - | ? | ? | 7µM | 8.9µM | - | 7.9µM

Screens deposited in PubChem BioAssay by National Center for Advancing Translational Sciences (NCATS).
